# Records with an inconclusive call do not appear. Values without a mark were called inactive. Active and inactive are the calls of the source. Calls come from the whole dose curve; as a rule, active = well fitted cell-killing curve with a large enough effect in the repeat runs; inconclusive = weak or mixed curves; inactive = no such curve, though single readings can be large or run the other way.
# Test: qHTS assay to identify small molecule antagonists of the androgen receptor (AR) signaling pathway - cell viability counter screen (AID 743033; note: nearly all actives have a fitted effect of over 45% in size)
# Conditions: AR-bla HEK293 viability, CellTiter-Glo luminescence, 16 h; series mostly up to 58.5 µM; activity change, negative = cytotoxicity: at the top concentration
# From the text: National Center for Advancing Translational Sciences [NCATS]
# NIH Chemical Genomics Center [NCGC]
# U.S. Environmental Protection Agency [EPA]
# National Institutes of Environmental Health Sciences [NIEHS]
# National Toxicology Program [NTP]
# U.S. Food and Drug Administration [FDA]
# Androgen receptor (AR), a nuclear hormone receptor, plays a critical role in AR-dependent prostate cancer and other androgen related diseases. Endocrine disrupting chemicals (EDCs) and their interactions with steroid hormone receptors like AR may cause disruption of normal endocrine function as well as interfere with metabolic homeostasis, reproduction, developmental and behavioral functions. To identify the compounds that inhibit AR signaling, GeneBLAzer AR-UAS-bla-GripTite cell line (Invitrogen, Carlsbad, CA, USA) containing a beta-lactamase reporter gene under control of an Upstream Activator Sequence (UAS) stably integrated into HEK293 cells was used to screen the Tox21 10K compound library. The cytotoxicity of the Tox21 compound library against the AR-bla cell line was tested in parallel by measuring the cell viability using CellTiter-Glo assay in the same wells.
# Tox21 Assay Protocol Summary:
# AR-bla cells were dispensed at 2,000 cells/5 uL of assay medium per well into black wall/clear-bottom 1536-well plates using a Multidrop Combi (ThermoFisher Scientific, Waltham, MA) dispenser. After the assay plates were incubated at a 37C and 5% CO2 for 4 hr, 23 nL of compounds dissolved in DMSO, positive controls or DMSO only was transferred to the assay plate by a Pintool station (Kalypsys, San Diego, CA), followed by addition of 1 uL of agonist (R1881) in culture medium using a Bioraptr Flying Reagent Dispenser (FRD) workstation (Beckman Coulter, Indianapolis, IN, USA). The plates were incubated at a 37C and 5% CO2 for 16 h. After 1 uL of LiveBLAzerTM B/G FRET substrate was added using a Bioraptr FRD, the plates were incubated at room temperature for 2 h and fluorescence intensity was measured by an Envision plate reader (PerkinElmer, Shelton, CT). For cell viability readout that measures cytotoxicity, 4 ul/well of CellTiter-Glo reagent was added into the assay plates using a Bioraptr FRD. After 30 min incubation at room temperature, the luminescence intensity in the plates was measured using a ViewLux (PerkinElmer) plate reader.
# % is set by controls: 0 for no effect and ±100 for the full control effect; potency is the fitted concentration of half-maximal effect.
SMILES,"activity change, negative = cytotoxicity",Potency
COC(=O)C(C)=O,1.97% [at 78.9 µM],
Cl/C(=C\n1cncn1)c1ccc(Cl)cc1Cl,9.32%,
OC(CCN1CCCCC1)(c1ccccc1)C1CCCCC1 (stereo not given),0.655%,
C1=Cc2ccccc2C1,-2.45%,
CCC(=O)OC(C)(C)C1CC=C(C)CC1 (stereo not given),-11.5%,
COCCO,-0.41%,
c1ccc(CNCc2ccccc2)cc1,6.45%,
CC[C@H](C)[C@H](N)C(=O)O,3.9%,
CCN(CC)CCOc1ccc2c(c1)C(=O)c1cc(OCCN(CC)CC)ccc1-2,-1.83%,
CN(C(=O)CCCOc1ccc2[nH]c(=O)ccc2c1)C1CCCCC1,-2.32%,
Cc1ccc(C(=O)C(C)CN2CCCCC2)cc1 (stereo not given),,inactive
CCCCCOC(=O)COc1cc(N2C(=O)C3=C(CCCC3)C2=O)c(F)cc1Cl,-3.42%,
COc1ccc(OC)c(OC)c1,6.24%,
CCN(CC)CCNC(C(=O)OCCC(C)C)c1ccccc1 (stereo not given),6.31%,
O=C(Cl)c1c(Cl)cccc1Cl,0.933% [at 78.9 µM],
CCOC(=O)CC(C)C,-4.09%,
O=C(O)Cn1c(C(=O)Nc2nc(-c3ccccc3Cl)cs2)cc2ccccc21,8.96%,
C=C(C)C(=O)OCCN(C)C,3.43% [at 78.9 µM],
C=CC(=O)OCC(C)OCC(C)OCC(C)OC(=O)C=C (stereo not given),,54.9 µM (active)
CCOc1cc(OCC)c(C(=O)CCC(=O)O)cc1OCC,2.52%,

SMILES,"activity change, negative = cytotoxicity",Potency
CN1CCN(C2=Nc3cc(Cl)ccc3Nc3ccccc32)CC1,-24.1%,
NCCCOCCOCCOCCCN,-17.2%,
CCOC(=O)CC(=O)c1cc(F)c(Cl)nc1Cl,-9.67% [at 78.9 µM],
OCCC1CCCCN1 (stereo not given),-19.5% [at 78.9 µM],
O=C(NN1CCCC1)NS(=O)(=O)c1ccc(Cl)cc1,-10.7%,
CC(O)C1CCCCC1 (stereo not given),-1.56%,
CC(CN)CCCN (stereo not given),0.101%,
O=S1(=O)N=C(O)c2ccccc21,2.16%,
Cc1ccc(C)o1,-0.185% [at 78.9 µM],
N#CCCNCCC#N,0.255% [at 78.9 µM],
O=[N+]([O-])c1cccc(Cl)c1Cl,2.36%,
CN(C)CC[C@@H](c1ccc(Br)cc1)c1ccccn1,-0.985%,
COCCOCCOCCOCCOC,-8.15%,
CC(=O)N(O)CCCCCNC(=O)CCC(=O)N(O)CCCCCNC(=O)CCC(=O)N(O)CCCCCN,-21.4% [at 27 µM],
C[Si](C)O[Si](C)(C)O[Si](C)(C)O[Si](C)C,0.674%,
CCCCCc1ccc(N)cc1,5.76%,
CN(C)CCCOc1nn(Cc2ccccc2)c2ccccc12,2.89% [at 27 µM],
CC(C)c1cccc(C(C)C)c1NC(=O)NS(=O)(=O)c1cc(C(C)(C)O)co1,3.4%,
O=C(O)[C@@H]1[C@H]2C[C@H]3c4[nH]c5ccccc5c4CCN3C[C@@H]2CC[C@@H]1O,10.7% [at 27 µM],
CCCCOC(O)CC (stereo not given),1.79%,

# — PubChem BioAssay (Tox21)
